From PubChem BioAssay AID1159580 (chemical genetic matrix, 2015)
Among all 5,500 compounds or so, about 2,000 (36%) were called active. Another 18% or so got no clear call; they are omitted. Rule as the data show it: active = normalized growth mostly below about 0.91 (no sharp cut-off); inconclusive = no clear call, values can overlap the other calls; inactive = mostly above about 0.92. The list shows a part of the results.

Test: chemical genetic growth profiling, strain panel (AID 1159580);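 also: tested at 20 µM; growth read once vehicle control cultures reached saturation at 30 °C; 1 = growth at the plate median or of vehicle wells; lower values mean less growth of the strain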
Settings: S. cerevisiae deletion strains, growth OD

Measured: normalized growth

N#Cc1nccnc1Sc1ccc(Cl)cc1
inactive: locus YAL013W, strain DEP1, stronger effect = lower value 0.946 | locus YBR229C, strain ROT2, stronger effect = lower value 0.936 | locus YDL101C, strain DUN1, stronger effect = lower value 0.948 | locus YDR150W, strain NUM1, stronger effect = lower value 1.03 | locus YEL061C, strain CIN8, stronger effect = lower value 0.914 | locus YGR078C, strain PAC10, stronger effect = lower value 0.962 | locus YHR087W, strain rtc3, stronger effect = lower value 0.978 | locus YJL187C, strain SWE1, stronger effect = lower value 0.949 | locus YJR043C, strain POL32, stronger effect = lower value 0.993 | locus YJR075W, strain HOC1, stronger effect = lower value 0.986 | locus YKL190W, strain CNB1, stronger effect = lower value 0.932 | locus YML094W, strain GIM5, stronger effect = lower value 0.905 | locus YMR263W, strain SAP30, stronger effect = lower value 0.963 | locus YNL128W, strain TEP1, stronger effect = lower value 0.945 | locus YNL153C, strain GIM3, stronger effect = lower value 0.988 | locus YNL298W, strain CLA4 (second series), stronger effect = lower value 0.868 | locus YNR030W, strain Alg12, stronger effect = lower value 0.927 | locus YPL055C, strain LGE1, stronger effect = lower value 1.01 | locus YPL241C, strain CIN2, stronger effect = lower value 0.941
active: locus YHR030C, strain SLT2, stronger effect = lower value 0.537 | locus YLR039C, strain RIC1, stronger effect = lower value 0.698 | locus YLR058C, strain SHM2 (second series), stronger effect = lower value 0.929 | locus YLR085C, strain ARP6, stronger effect = lower value 0.686 | locus YLR262C, strain YPT6, stronger effect = lower value 0.729 | locus YMR219W, strain ESC1, stronger effect = lower value 0.93 | locus YNL322C, strain KRE1, stronger effect = lower value 0.925 | locus YPR135W, strain CTF4, stronger effect = lower value 0.556
